Assay results as given in PubChem BioAssay AID1159580 (chemical genetic matrix, 2015).
About 2,000 (36%) of roughly 5,500 compounds were called active. Not shown: some 18% with an inconclusive outcome. Rule as the data show it: active = normalized growth mostly below about 0.91 (no sharp cut-off); inconclusive = no clear call, values can overlap the other calls; inactive = mostly above about 0.92. Some of the results follow.

Experiment: chemical genetic growth profiling, strain panel (AID 1159580);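 also: tested at 20 µM; growth read once vehicle control cultures reached saturation at 30 °C; 1 = growth at the plate median or of vehicle wells; lower values mean less growth of the strain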
Conditions: S. cerevisiae deletion strains, growth OD

Measured: normalized growth

C#C[C@@H]1CC2C3CCC4=C[C@@H](OC(C)=O)CCC4C3CC[C@]2(C)[C@H]1OC(C)=O (stereo partly drawn)
inactive: locus YHR030C, strain SLT2, stronger effect = lower value 1 | locus YHR079C, strain IRE1, stronger effect = lower value 0.929 | locus YJL095W, strain BCK1, stronger effect = lower value 0.951 | locus YJR066W, strain TOR1, stronger effect = lower value 0.947 | locus YLR113W, strain HOG1, stronger effect = lower value 0.912 | locus YNL183C, strain NPR1, stronger effect = lower value 0.903 | locus YOR231W, strain MKK1, stronger effect = lower value 0.946 | locus YPL256C, strain CLN2, stronger effect = lower value 0.936
